This is a sample that favours compounds with a hit; in the whole collection about 3.4% have one here.
MITF primary = blocks human microphthalmia-associated transcription factor; 650,000 compounds, 0.91% hits; inhibition, % at 2.6 µM; AlphaScreen MITF homodimerization, bead proximity signal; O75030; in the data active means inhibition above about 50%;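 further: 0% = vehicle wells with protein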
Target sequence (O75030 whole entry, looked up): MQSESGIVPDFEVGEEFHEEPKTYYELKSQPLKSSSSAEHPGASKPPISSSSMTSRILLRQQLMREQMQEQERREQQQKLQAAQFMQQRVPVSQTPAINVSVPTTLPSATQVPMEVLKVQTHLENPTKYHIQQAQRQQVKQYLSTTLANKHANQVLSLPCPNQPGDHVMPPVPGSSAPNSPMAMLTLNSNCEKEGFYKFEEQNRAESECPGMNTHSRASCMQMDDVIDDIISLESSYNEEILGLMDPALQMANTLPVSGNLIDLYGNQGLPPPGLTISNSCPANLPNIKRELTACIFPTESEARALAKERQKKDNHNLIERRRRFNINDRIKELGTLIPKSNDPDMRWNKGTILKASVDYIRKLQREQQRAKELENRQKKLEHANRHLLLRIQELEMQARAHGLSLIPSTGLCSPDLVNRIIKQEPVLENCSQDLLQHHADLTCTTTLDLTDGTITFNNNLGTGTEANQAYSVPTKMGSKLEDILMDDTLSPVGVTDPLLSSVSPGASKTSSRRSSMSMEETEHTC
FBW7 activator = human FBW7 E3 ligase activation, primary screen; AlphaScreen FBW7–phospho-cyclin E peptide binding, activator screen; normalized activity (activation), % at 26.1 µM; 650,000 compounds, 0.13% hits; AID 1259310; in the data active means normalized activity above about 1.9%;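 further: purified mutant Fbw7 with reduced substrate affinity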
TEAD-YAP inh = TEAD-YAP interaction inhibition; HEK-TIYL cells, TEAD-Gal4/YAP UAS-luciferase luminescence; inhibition, % at 9.12 µM; 640,000 compounds, 1.4% hits; in the data active means inhibition above about 32%;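 further: 0% = median of test compound wells and 100% = reference inhibitor wells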
GPR151 ag = activates the human receptor GPR151; Q8TDV0; PathHunter beta-arrestin GPR151 cells, luminescence; activation, % at 11.2 µM; 650,000 compounds, 1% hits; AID 1508602; in the data active means activation above about 4.9%;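 further: 0% = median of compound wells and 100% = cells with positive control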
MITF inh conf = human MITF inhibition, confirmation | AlphaScreen MITF homodimerization, biotin/His-MITF beads | 4,700 compounds, 16% hits | inhibition, % at 2.6 µM | shares compounds with MITF primary;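 active means inhibition above a cutoff derived from the DMSO control wells, cut at about 28% in these data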;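 further: 0% = MITF dimer wells with DMSO only; inhibitors lower the bead chemiluminescence by keeping MITF from dimerizing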
AlphaScreen intf2 = counter-screen: compounds optically interfering with AlphaScreen | LysRS AlphaScreen counterscreen, signal interference, triplicate | 4,700 compounds, 7.6% hits | shares compounds with MITF primary | inhibition, % at 2.6 µM;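 active means inhibition above a cutoff derived from the DMSO control wells, cut at about 30% in these data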
Numbers without * were called inactive.

What do the screens show for `O=[N+]([O-])c1ccccc1CN1CCN(Cc2ccc3c(c2)OCO3)CC1`?
MITF primary: 58.7*; FBW7 activator: -0.2; TEAD-YAP inh: -9.8; GPR151 ag: -0.4; MITF inh conf: 18.5; AlphaScreen intf2: 36.2*

How did O=C(CSc1ncc(-c2ccccc2)[nH]1)NCc1ccc(Cl)cc1 do in these assays?
MITF primary: 0.3; FBW7 activator: -0.1; TEAD-YAP inh: 1.0; GPR151 ag: -0.6

Results for O=C(Nc1ccc(O)cc1)c1cc(S(=O)(=O)N2CCCC2)ccc1Cl ?
MITF primary: 70.5*; FBW7 activator: 0.2; TEAD-YAP inh: 6.9; GPR151 ag: 0.7; MITF inh conf: 5.0; AlphaScreen intf2: 5.3

What do the screens show for `CC1CCN(C(C)C(=O)NCc2ccco2)CC1` (configuration not stated)?
MITF primary: 79.8*; FBW7 activator: -0.1; TEAD-YAP inh: -5.5; GPR151 ag: 0.9; MITF inh conf: 18.0; AlphaScreen intf2: 23.2

Results for Cc1ccccc1-c1cc2nc3c(c(=O)n2[nH]1)SCC3 ?
MITF primary: 1.8; FBW7 activator: 0.1; TEAD-YAP inh: -45.7; GPR151 ag: -1.6

How did c1ccc2cc(CN3CCSCC3)ccc2c1 do in these assays?
MITF primary: 57.5*; FBW7 activator: 0.0; TEAD-YAP inh: -5.7; GPR151 ag: 0.6; MITF inh conf: 0.9; AlphaScreen intf2: -0.2

What do the screens show for `CC1CCCC(N2CCN(Cc3ccc(F)cc3)CC2)C1` (configuration not stated)?
MITF primary: 74.3*; FBW7 activator: 0.1; TEAD-YAP inh: -39.4; GPR151 ag: 0.2; MITF inh conf: 4.0; AlphaScreen intf2: 3.8

What do the screens show for `CCCCN(C)c1nnc(NC(=O)Nc2ccccc2OC)s1`?
MITF primary: 1.5; FBW7 activator: 0.0; TEAD-YAP inh: -13.8; GPR151 ag: 0.9

How did COc1ccc(C(=O)N2CCN(C3CCC(c4ccccc4)CC3)CC2)cc1 (configuration not stated) do in these assays?
MITF primary: 55.8*; FBW7 activator: 0.5; TEAD-YAP inh: 2.7; GPR151 ag: -0.9; MITF inh conf: 13.6; AlphaScreen intf2: 16.1

What do the screens show for `Cc1cccc(NC(=O)CSc2ncc(-c3ccccc3)[nH]2)c1`?
MITF primary: 80.6*; FBW7 activator: -0.1; TEAD-YAP inh: -1.8; GPR151 ag: 2.4; MITF inh conf: -7.0; AlphaScreen intf2: -1.5

Results for c1ccc(CN2CCN(c3ncnc4c3oc3ccccc34)CC2)cc1 ?
MITF primary: 5.7; FBW7 activator: 0.0; TEAD-YAP inh: -2.5; GPR151 ag: 0.7

What do the screens show for `CCOC(=O)c1cnn(-c2nc(-c3ccccc3)cs2)c1CN(CC)CCO`?
MITF primary: 0.4; FBW7 activator: -0.1; TEAD-YAP inh: 24.5; GPR151 ag: 1.5

What do the screens show for `Cc1cccc(CN2CCN(CCCc3ccccc3)CC2)c1`?
MITF primary: 68.9*; FBW7 activator: 0.0; TEAD-YAP inh: 2.6; GPR151 ag: -1.8; MITF inh conf: -3.0; AlphaScreen intf2: 2.0

What do the screens show for `Cc1nc(-c2c(C(F)(F)F)oc3c(C)c(C)ccc3c2=O)cs1`?
MITF primary: -5.4; FBW7 activator: 0.0; TEAD-YAP inh: -10.8; GPR151 ag: -0.7

What do the screens show for `Cc1ccccc1CN1CCN(C2C3CC4CC(C3)CC2C4)CC1` (configuration not stated)?
MITF primary: 73.9*; FBW7 activator: 0.0; TEAD-YAP inh: -0.9; GPR151 ag: 4.7; MITF inh conf: -0.7; AlphaScreen intf2: -1.8

Results for COc1cccc(NC(=S)N(CCCN2CCC(C)CC2)Cc2cccs2)c1 ?
MITF primary: 79.1*; FBW7 activator: 0.2; TEAD-YAP inh: -11.8; GPR151 ag: -1.7; MITF inh conf: -4.7; AlphaScreen intf2: -2.0

Results for CCOC(=O)c1cc(-c2ccccc2)sc1NC(=O)CCN1CCN(C)CC1 ?
MITF primary: 57.6*; FBW7 activator: -0.2; TEAD-YAP inh: -8.1; GPR151 ag: 1.6; MITF inh conf: 0.8; AlphaScreen intf2: 17.6

Results for COc1ccc(N2C(=O)C3CN=NC3(C)C2=O)cc1 (configuration not stated) ?
MITF primary: 0.4; FBW7 activator: 0.1; TEAD-YAP inh: 8.6; GPR151 ag: 0.5

Results for O=[N+]([O-])c1ccccc1CN1CCN(CCO)CC1 ?
MITF primary: 77.3*; FBW7 activator: 0.1; TEAD-YAP inh: 3.4; GPR151 ag: 0.6; MITF inh conf: -3.2; AlphaScreen intf2: 2.2

Results for O=C1N/C(=C/c2ccccc2)C(=O)N1c1cccc(Cl)c1 ?
MITF primary: 8.8; FBW7 activator: 0.0; TEAD-YAP inh: -0.2; GPR151 ag: 4.7
